Source: the supplement of paper PMC10849652
Of roughly 8,800 targets only a part is listed; those with a hit were picked by preference. About 0.5% of all pairs of compound and target were hits.

Assays:
Experiment in all cases: log2 fold change, soluble protein after heating vs DMSO (PISA); higher = thermal stabilisation; K562 lysate, 10 uM; active = over 0.2 and 3.5 SD of the protein, either way, in both replicates (recomputed)
[1] = compound: Cc1cn(-c2cc(NC(=O)c3ccc(C)c(Nc4nccc(-c5cccnc5)n4)c3)cc(C(F)(F)F)c2)cn1 [nilotinib]
Summary of the method: (§1)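 The values are log-two fold changes in thermal stability compared with solvent controls and come from duplicates. They were obtained by TMTpro 16plex LC-MS/MS, with channel sums equalised, on the supernatant after 21,000xg for 90 min. That supernatant came from crude K562 extract at 1 mg/mL protein treated with 10 μM compound for 30 min, heated for 3 min across 48°C-58°C, pooled and brought to 0.5% NP-40 at 4°C.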

[2] = compound: Cc1nc(Nc2n[nH]c3c2CN(C(=O)N[C@H](CN(C)C)c2ccccc2)C3(C)C)c2sccc2n1
Summary of the method: as §1

[3] = compound: Cc1ncc(-c2ccnc(Nc3ccc(S(C)(=O)=O)cc3)n2)n1C(C)C
Summary of the method: as §1

[4] = compound: Cn1cc(CNCC2CCN(c3ncc(C(=O)NO)cn3)CC2)c2ccccc21 [quisinostat]
Summary of the method: as §1

[5] = compound: Cn1cncc1[C@@](N)(c1ccc(Cl)cc1)c1ccc2c(c1)c(-c1cccc(Cl)c1)cc(=O)n2C [tipifarnib]
Summary of the method: as §1

[6] = compound: NC(=O)Nc1cc(-c2cccc(F)c2)sc1C(=O)N[C@H]1CCCNC1
Summary of the method: as §1

[7] = compound: NC1(c2ccc(-c3nc4ccn5c(=O)[nH]nc5c4cc3-c3ccccc3)cc2)CCC1
Summary of the method: as §1

[8] = compound: O=C(CCCCCCC(=O)Nc1ccccc1)NO [vorinostat]
Summary of the method: as §1

[9] = compound: O=C(O)c1ccc2c(c1)nc(Nc1cccc(Cl)c1)c1ccncc12 [silmitasertib]
Summary of the method: as §1

[10] = compound: O=C1NC(=O)C(c2cnc3ccccn23)=C1c1cn2c3c(cc(F)cc13)CN(C(=O)N1CCCCC1)CC2
Summary of the method: as §1

[11] = compound: Cc1nc(Nc2ncc(C(=O)Nc3c(C)cccc3Cl)s2)cc(N2CCN(CCO)CC2)n1 [dasatinib]
Summary of the method: as §1

[12] = compound: Cn1cc(-c2ccc3c(c2)CCN3C(=O)Cc2cccc(C(F)(F)F)c2)c2c(N)ncnc21
Summary of the method: as §1

[13] = compound: NC(=O)c1cnc(N[C@@H]2CCCC[C@@H]2N)nc1Nc1cccc(-n2nccn2)c1
Summary of the method: as §1

[14] = compound: NCC(=O)Nc1ccc(-n2nc(C(F)(F)F)cc2-c2ccc3c(ccc4ccccc43)c2)cc1
Summary of the method: as §1

[15] = compound: c1cn2cc(-c3ccc4cn[nH]c4c3)nc(Nc3ccc(N4CCOCC4)cc3)c2n1 [entospletinib]
Summary of the method: as §1

Measured: log2 fold change

STAU1 isoform 3 (UniProt O95793)
inactive: [1] -0.051 | [2] -0.024 | [3] -0.023 | [4] -0.11 | [5] 0.032 | [6] 0.088 | [7] -0.047 | [8] -0.076 | [9] -0.103 | [10] -0.156

SRGN (UniProt P10124)
Chain of UniProt P10124 (P10124 whole entry, looked up): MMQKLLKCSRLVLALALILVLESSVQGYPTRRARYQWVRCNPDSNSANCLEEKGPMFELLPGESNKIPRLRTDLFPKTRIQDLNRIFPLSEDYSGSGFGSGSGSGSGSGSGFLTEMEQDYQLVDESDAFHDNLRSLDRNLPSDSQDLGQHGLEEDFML
inactive: [11] 0.003 | [12] -0.062 | [4] -0.026 | [6] 0 | [13] 0 | [7] -0.086 | [14] -0.073 | [8] 0.132 | [9] -0.123 | [10] -0.087 | [15] -0.013

SNUPN (UniProt O95149)
active: [7] -0.482
inactive: [1] -0.007 | [2] -0.013 | [3] 0.005 | [4] 0.128 | [5] -0.015 | [6] 0.042 | [13] -0.115 | [14] -0.076 | [8] -0.037 | [9] 0.142 | [10] -0.043 | [15] -0.066

STK38L (UniProt Q9Y2H1)
Chain of UniProt Q9Y2H1 (Q9Y2H1 whole entry, looked up): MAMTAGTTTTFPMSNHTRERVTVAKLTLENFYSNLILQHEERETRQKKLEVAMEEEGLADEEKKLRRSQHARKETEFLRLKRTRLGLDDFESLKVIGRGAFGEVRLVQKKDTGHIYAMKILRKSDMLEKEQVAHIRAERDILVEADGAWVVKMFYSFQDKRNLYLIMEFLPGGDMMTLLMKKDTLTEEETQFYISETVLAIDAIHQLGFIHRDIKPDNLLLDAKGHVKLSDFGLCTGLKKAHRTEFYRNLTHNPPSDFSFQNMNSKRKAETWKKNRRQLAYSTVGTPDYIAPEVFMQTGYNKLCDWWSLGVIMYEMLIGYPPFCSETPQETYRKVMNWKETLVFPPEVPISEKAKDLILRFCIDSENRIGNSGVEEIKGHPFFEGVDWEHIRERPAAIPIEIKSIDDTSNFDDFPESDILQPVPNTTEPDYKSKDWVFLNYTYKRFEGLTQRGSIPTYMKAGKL
active: [2] 0.68 | [6] 0.552
inactive: [1] -0.08 | [11] -0.002 | [3] -0.009 | [12] 0.102 | [4] -0.122 | [5] 0.04 | [7] -0.046 | [8] -0.162 | [9] 0.184 | [10] 0.022 | [15] 0.043

STK26 isoform 3 (UniProt Q9P289)
Chain of UniProt Q9P289 (Q9P289 whole entry, looked up): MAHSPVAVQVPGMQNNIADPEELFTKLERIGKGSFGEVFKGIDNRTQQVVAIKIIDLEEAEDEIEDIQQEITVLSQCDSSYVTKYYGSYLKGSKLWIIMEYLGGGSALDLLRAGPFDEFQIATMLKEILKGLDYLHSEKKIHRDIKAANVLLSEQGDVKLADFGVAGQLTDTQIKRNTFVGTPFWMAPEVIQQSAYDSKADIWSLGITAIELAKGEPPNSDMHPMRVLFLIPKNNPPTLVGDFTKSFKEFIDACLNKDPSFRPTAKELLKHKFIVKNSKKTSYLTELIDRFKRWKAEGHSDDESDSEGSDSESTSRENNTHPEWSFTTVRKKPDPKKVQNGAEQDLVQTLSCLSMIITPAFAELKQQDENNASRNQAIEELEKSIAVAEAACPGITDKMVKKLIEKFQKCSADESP
inactive: [11] 0.181 | [12] -0.028 | [4] 0.093 | [6] 0.203 | [10] 0.014 | [15] 0.116

STK17A (UniProt Q9UEE5)
Chain of UniProt Q9UEE5 (Q9UEE5 whole entry, looked up): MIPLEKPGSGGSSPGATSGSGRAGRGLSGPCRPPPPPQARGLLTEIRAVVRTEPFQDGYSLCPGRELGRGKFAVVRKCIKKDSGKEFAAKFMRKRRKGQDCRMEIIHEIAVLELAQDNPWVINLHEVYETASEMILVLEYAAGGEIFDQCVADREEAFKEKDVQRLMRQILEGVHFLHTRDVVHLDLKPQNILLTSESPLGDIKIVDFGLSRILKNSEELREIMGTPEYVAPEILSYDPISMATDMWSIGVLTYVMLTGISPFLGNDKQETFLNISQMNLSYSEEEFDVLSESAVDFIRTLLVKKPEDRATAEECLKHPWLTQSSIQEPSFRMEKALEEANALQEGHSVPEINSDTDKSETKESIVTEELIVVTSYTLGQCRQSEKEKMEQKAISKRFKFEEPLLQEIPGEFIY
inactive: [1] 0.076 | [2] 0.188 | [3] 0.249 | [5] -0.387

SLC22A18 (UniProt Q96BI1)
inactive: [4] -0.027 | [6] -0.032 | [13] 0.029 | [7] 0.007 | [14] -0.136 | [8] -0.044 | [9] 0.006 | [10] 0.004 | [15] 0.013

SZT2 (UniProt Q5T011)
active: [8] 1.2
inactive: [1] -0.03 | [2] 0.434 | [11] 0.04 | [3] 0.02 | [12] -0.122 | [5] -0.019 | [13] -0.009 | [7] -0.046 | [9] -0.081 | [15] -0.1

SLC35A3 isoform 2 (UniProt Q9Y2D2)
Chain of UniProt Q9Y2D2 (Q9Y2D2 whole entry, looked up): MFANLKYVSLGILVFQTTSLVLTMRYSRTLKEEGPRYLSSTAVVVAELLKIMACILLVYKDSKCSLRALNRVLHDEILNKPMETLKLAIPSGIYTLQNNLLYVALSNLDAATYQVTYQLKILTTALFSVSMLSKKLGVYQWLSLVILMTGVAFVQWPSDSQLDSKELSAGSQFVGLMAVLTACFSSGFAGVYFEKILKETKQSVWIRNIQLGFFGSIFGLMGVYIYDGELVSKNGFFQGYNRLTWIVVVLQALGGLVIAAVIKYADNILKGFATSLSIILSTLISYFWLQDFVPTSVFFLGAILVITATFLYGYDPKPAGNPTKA
inactive: [1] 0.02 | [2] -0.001 | [3] -0.049 | [4] -0.241 | [5] 0.069 | [6] 0 | [13] 0.019 | [7] 0.056 | [14] -0.022 | [8] 0.091 | [9] -0.07 | [10] 0.019 | [15] 0

SRC isoform 2 (UniProt P12931)
Chain of UniProt P12931 (P12931 whole entry, looked up): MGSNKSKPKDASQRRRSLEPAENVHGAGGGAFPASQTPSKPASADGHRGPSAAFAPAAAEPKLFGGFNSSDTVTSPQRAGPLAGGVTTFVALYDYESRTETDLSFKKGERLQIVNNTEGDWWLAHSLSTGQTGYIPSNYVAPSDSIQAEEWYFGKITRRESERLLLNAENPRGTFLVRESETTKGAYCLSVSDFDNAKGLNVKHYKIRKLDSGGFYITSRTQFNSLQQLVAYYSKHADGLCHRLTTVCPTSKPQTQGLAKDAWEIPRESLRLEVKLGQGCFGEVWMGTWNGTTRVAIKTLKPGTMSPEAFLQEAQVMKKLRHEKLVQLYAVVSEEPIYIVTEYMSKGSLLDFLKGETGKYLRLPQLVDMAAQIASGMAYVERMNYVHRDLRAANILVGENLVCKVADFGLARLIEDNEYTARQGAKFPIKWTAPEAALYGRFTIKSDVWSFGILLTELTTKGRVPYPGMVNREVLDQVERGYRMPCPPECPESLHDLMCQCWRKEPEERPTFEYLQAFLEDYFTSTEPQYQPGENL
inactive: [12] -0.023 | [13] 0.015 | [7] 0.012 | [8] 0.073 | [9] -0.069 | [15] -0.111

SORBS3 (UniProt O60504)
Chain of UniProt O60504 (O60504 whole entry, looked up): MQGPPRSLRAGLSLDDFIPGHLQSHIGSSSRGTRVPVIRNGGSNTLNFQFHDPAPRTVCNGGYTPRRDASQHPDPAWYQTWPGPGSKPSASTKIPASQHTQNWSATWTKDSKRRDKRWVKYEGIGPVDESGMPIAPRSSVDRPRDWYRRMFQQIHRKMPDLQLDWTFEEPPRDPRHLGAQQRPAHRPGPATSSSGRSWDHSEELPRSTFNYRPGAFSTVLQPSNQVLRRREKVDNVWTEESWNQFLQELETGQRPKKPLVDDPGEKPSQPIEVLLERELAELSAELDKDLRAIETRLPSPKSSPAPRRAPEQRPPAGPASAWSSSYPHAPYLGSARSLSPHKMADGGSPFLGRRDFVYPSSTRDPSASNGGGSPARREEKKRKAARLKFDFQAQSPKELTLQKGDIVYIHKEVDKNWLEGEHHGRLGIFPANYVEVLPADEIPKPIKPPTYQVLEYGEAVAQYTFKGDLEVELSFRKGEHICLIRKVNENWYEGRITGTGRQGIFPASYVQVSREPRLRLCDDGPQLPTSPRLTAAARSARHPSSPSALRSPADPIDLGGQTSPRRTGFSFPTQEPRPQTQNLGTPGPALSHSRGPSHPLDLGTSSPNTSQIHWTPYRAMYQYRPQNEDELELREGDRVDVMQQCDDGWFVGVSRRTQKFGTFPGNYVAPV
active: [8] -0.561
inactive: [11] 0.005 | [12] -0.019 | [4] -0.088 | [6] 0.022 | [13] 0.036 | [7] -0.019 | [14] -0.122 | [9] 0.057 | [10] 0.031 | [15] 0.01

STN1 (UniProt Q9H668)
Chain of UniProt Q9H668 (Q9H668 whole entry, looked up): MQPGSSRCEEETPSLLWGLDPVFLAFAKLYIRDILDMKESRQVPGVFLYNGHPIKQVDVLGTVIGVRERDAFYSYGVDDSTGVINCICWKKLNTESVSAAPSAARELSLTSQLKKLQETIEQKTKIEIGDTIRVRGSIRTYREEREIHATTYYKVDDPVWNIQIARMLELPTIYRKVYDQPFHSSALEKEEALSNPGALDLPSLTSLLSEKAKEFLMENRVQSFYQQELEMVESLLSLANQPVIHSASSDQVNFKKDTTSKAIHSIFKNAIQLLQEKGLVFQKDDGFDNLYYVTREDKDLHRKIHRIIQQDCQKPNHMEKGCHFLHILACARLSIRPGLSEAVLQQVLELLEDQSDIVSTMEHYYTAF
inactive: [1] -0.149 | [2] -0.071 | [3] 0.034 | [4] -0.104 | [5] 0.005 | [6] 0.156 | [13] 0.032 | [7] 0.02 | [14] -0.03 | [8] -0.2 | [9] -0.111 | [10] 0.126 | [15] 0.049

SLC25A44 (UniProt Q96H78)
Chain of UniProt Q96H78 (Q96H78 whole entry, looked up): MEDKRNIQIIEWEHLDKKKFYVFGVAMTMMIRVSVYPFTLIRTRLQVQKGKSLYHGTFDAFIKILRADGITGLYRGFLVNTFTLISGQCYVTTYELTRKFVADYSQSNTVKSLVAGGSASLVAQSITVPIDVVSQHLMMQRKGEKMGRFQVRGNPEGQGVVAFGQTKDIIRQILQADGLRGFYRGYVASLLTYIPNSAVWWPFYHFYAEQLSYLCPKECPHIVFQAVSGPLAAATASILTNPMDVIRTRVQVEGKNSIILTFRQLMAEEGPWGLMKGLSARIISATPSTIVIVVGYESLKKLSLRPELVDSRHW
inactive: [12] -0.162 | [4] -0.025 | [6] 0.044 | [13] 0.005 | [7] 0.363 | [14] 0.13 | [8] 0.025 | [9] -0.02 | [10] -0.056 | [15] -0.026
active: [11] -0.539

SLCO4A1 (UniProt Q96BD0)
inactive: [1] -0.006 | [2] 0.044 | [3] 0.008 | [5] 0.076

SLC39A13 (UniProt Q96H72)
Chain of UniProt Q96H72 (Q96H72 whole entry, looked up): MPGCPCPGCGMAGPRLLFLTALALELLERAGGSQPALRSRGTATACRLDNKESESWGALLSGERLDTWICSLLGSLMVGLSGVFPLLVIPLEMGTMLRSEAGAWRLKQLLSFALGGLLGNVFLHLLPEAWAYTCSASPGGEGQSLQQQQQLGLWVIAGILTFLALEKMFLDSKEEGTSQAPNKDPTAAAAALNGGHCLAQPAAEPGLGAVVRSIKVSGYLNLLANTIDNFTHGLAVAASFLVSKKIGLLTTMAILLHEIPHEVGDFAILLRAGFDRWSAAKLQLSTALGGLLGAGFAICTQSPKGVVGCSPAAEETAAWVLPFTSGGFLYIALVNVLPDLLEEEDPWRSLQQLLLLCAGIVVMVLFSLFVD
inactive: [7] -0.018 | [8] -0.064 | [9] -0.092

SH3BP2 isoform 4 (UniProt P78314)
Chain of UniProt P78314 (P78314 whole entry, looked up): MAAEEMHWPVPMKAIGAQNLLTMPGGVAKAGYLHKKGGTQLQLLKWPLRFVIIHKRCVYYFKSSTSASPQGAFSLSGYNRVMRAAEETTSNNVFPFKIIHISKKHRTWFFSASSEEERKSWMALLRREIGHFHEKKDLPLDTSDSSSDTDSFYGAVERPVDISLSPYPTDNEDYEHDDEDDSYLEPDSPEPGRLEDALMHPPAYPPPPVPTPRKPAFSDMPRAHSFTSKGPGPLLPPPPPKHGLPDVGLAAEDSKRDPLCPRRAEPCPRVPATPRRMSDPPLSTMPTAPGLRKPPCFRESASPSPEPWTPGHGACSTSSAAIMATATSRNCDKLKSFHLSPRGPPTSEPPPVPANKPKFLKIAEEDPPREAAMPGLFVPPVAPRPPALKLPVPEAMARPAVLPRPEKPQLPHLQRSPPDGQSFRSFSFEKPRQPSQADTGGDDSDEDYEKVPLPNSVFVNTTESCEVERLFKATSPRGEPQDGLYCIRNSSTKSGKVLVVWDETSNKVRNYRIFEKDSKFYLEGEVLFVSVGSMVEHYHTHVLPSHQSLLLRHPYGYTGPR
inactive: [11] -0.027 | [12] -0.107 | [4] -0.111 | [6] 0.019 | [13] 0.141 | [7] 0.048 | [14] 0.08 | [8] -0.27 | [9] 0.092 | [10] -0.017

SLC12A6 isoform 2 (UniProt Q9UHW9)
inactive: [11] -0.072 | [12] 0.206 | [4] -0.011 | [6] -0.055 | [13] -0.043 | [7] 0.039 | [8] 0.17 | [9] -0.03 | [10] -0.064 | [15] -0.114
